For nine compounds, Potency and outcome results are on record in PubChem BioAssay (Tox21).

SMILES strings stand for the structures. Inconclusive results are not listed. The source made the active and inactive calls. Unless noted, calls come from the whole dose curve; as a rule, active = well fitted curve in the direction sought with a large enough effect in the repeat runs; inconclusive = weak or mixed curves; inactive = no such curve, though single readings can be large; an effect the other way counts as inactive or inconclusive.

Test [1] can be described thus: qHTS assay to identify small molecule agonists of the peroxisome proliferator-activated receptor delta (PPARd) signaling pathway - cell viability counter screen (AID 743211). Note: nearly all actives have a fitted effect of over 55% in size. Put shortly:
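Multiplexed format: after the 2 h room-temperature LiveBLAzer B/G FRET step, CellTiter-Glo was added to the same wells. Luminescence after 30 min gave cell viability; compound exposure was 17 h at 37C.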
(In general: In qHTS, concentration-response curves come from the screen itself.)

Test [2] concerns the target Peroxisome proliferator-activated receptor delta (Homo sapiens) (UniProt Q03181). As to the kind of experiment: qHTS assay to identify small molecule agonists of the peroxisome proliferator-activated receptor delta (PPARd) signaling pathway (AID 743212; calls by dose curve). Put shortly: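 HEK293H UAS-bla reporter cells, human PPARd system; compounds delivered in DMSO after 5 h plating, then at 37 C. Beta-lactamase FRET read, 2 h RT substrate step.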

Test [3] is described as follows: qHTS assay to identify small molecule antagonists of the peroxisome proliferator-activated receptor delta (PPARd) signaling pathway - cell viability counter screen (AID 743213). Note: nearly all actives have a fitted effect of over 50% in size. The procedure, abridged: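 In this counter screen, HEK293H cells carrying a UAS-beta-lactamase reporter are co-treated with test compounds and 300 nM L165041 (final) for 17 h at 37 C; cell viability is quantified by CellTiter-Glo luminescence.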

For test [4], the target named is Peroxisome proliferator-activated receptor delta (Homo sapiens) (UniProt Q03181). The test can be described thus: qHTS assay to identify small molecule antagonists of the peroxisome proliferator-activated receptor delta (PPARd) signaling pathway (AID 743215; active = well fitted inhibition curve with a large enough effect in the signal ratio in the repeat runs, not every such curve was filed as active; the % refers to the signal ratio;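 note: cells stimulated with agonist L165041 at 300 nM final during compound exposure; series mostly up to about 62 µM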). The procedure, abridged:
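With L165041 present at 300 nM final, compounds were incubated 17 h at 37 C on PPARd UAS-bla HEK293H cells. A FRET-based beta-lactamase substrate was then applied for 2 h at room temperature and fluorescence intensity recorded.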

A short description of test [5]: qHTS assay to identify small molecule agonists of the farnesoid-X-receptor (FXR) signaling pathway - cell viability counter screen (AID 743218). Note: nearly all actives have a fitted effect of over 45% in size. The procedure, abridged: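 After 16 h at 37 C with test compounds, FXR-bla HEK 293T cells were given LiveBLAzer B/G substrate for 2 h at RT and then CellTiter-Glo; luminescence was taken after 30 min.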
The nature of test [6]: qHTS assay to identify small molecule antagonists of the farnesoid-X-receptor (FXR) signaling pathway - cell viability counter screen (AID 743221; active = well fitted cell-killing curve with a large enough effect in the repeat runs, not every such curve was filed as active; note: nearly all actives have a fitted effect of over 50% in size). The procedure, abridged:
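CellTiter-Glo, 30 min RT, luminescence; same wells as the LiveBLAzer FRET read. Cells: FXR-UAS-bla HEK 293T. Treatment: compound with chenodeoxycholic acid 50 uM final, 16 h at 37 C.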

Test [7] addresses Vitamin D3 receptor (Homo sapiens) (UniProt P11473). The test can be described thus: qHTS assay to identify small molecule agonists of the vitamin D receptor (VDR) signaling pathway (AID 743222; calls by dose curve). The procedure, abridged:
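VDR-bla cells were seeded, left 4 h, treated with compounds in DMSO for 16 h, incubated 2 h at RT with B/G FRET substrate, and read for fluorescence.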

Test [8] has the same target. The test can be described thus: qHTS assay to identify small molecule antagonists of the vitamin D receptor (VDR) signaling pathway (AID 743223; active = well fitted inhibition curve with a large enough effect in the signal ratio in the repeat runs, not every such curve was filed as active; the % refers to the signal ratio). Put shortly: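 After VDR-bla cells are plated and left 4 h at 37C, DMSO-dissolved compounds and 3 nM (final) calcitriol agonist are added. Incubation continues 16 h at 37C; FRET beta-lactamase substrate then develops 2 h at room temperature.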

Test [9] can be described thus: qHTS assay to identify small molecule agonists of the vitamin D receptor (VDR) signaling pathway - cell viability counter screen (AID 743224). Note: series mostly up to about 63 µM; nearly all actives have a fitted effect of over 50% in size. The procedure, abridged:
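Here cell health was gauged by luminescent ATP detection (CellTiter-Glo, 30 min RT) in VDR-bla cells that had been incubated with test compounds for 16 h at 37C and 5% CO2.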

Test [10] can be described thus: qHTS assay to identify small molecule antagonists of the vitamin D receptor (VDR) signaling pathway - cell viability counter screen (AID 743225). Note: nearly all actives have a fitted effect of over 50% in size. The procedure, abridged:
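Cytotoxicity toward the VDR-bla HEK 293T line was scored by ATP-based CellTiter-Glo luminescence, read in the wells already used for the beta-lactamase readout after 16 h compound treatment under 3 nM 1-alpha,25-dihydroxyvitamin D3 stimulation.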

Test [11] can be described thus: qHTS assay to identify small molecule agonists of the NFkB signaling pathway (AID 1159509; active = well fitted curve in the direction sought with a large enough effect in the signal ratio in the repeat runs, not every such curve was filed as active; the % refers to the signal ratio; note: series mostly up to about 61 µM). Put shortly:
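After overnight attachment, reporter cells received test compounds, DMSO or positive controls and were incubated 5 hr at 37 C. FRET substrate was then added for 1.5 hr at room temperature before dual-emission fluorescence reading.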

A short description of test [12]: qHTS assay to identify small molecule agonists of the NFkB signaling pathway - cell viability counter screen (AID 1159515; calls by dose curve; note: series mostly up to about 61 µM; nearly all actives have a fitted effect of over 55% in size). Put shortly: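 5 hr compound treatment of NFkB-bla ME-180 cells (2,000/well, seeded overnight beforehand), followed by reporter substrate for 1.5 hr. CellTiter-Glo added afterward; luminescence after 30 min RT.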
Test [13] can be described thus: qHTS assay to identify small molecule agonists of the endoplasmic reticulum stress response signaling pathway (AID 1159516; active = well fitted activation curve with a large enough effect in the signal ratio in the repeat runs, not every such curve was filed as active; the % refers to the signal ratio). Put shortly:
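Reporter HeLa cells (ESRE-beta-lactamase) underwent 5 hr compound incubation at 37 C and 5% CO2 in quantitative HTS format. Detection followed 2 hr of FRET substrate loading at room temperature.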

Test [14] is described as follows: qHTS assay to identify small molecule agonists of the endoplasmic reticulum stress response signaling pathway - cell viability counter screen (AID 1159517; calls by dose curve). The procedure, abridged:
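Cells, HeLa ESRE-bla; density, 1,500/well; dosing, 5 hr at 37 C, 5% CO2; readout, CellTiter-Glo luminescence after 30 min RT.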

The nature of test [15]: qHTS assay to identify small molecule antagonists of the retinoid-related orphan receptor gamma (ROR-gamma) signaling pathway - cell viability counter screen (AID 1159520). Note: nearly all actives have a fitted effect of over 50% in size. The procedure, abridged: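 Cytotoxicity was read from cellular ATP (CellTiter-Glo luminescence) after 16 hr at 37 C with 1 uM doxycycline induction. The inducer was added 2 hr after compound transfer to Tet-on ROR gamma CHO cells.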

Test [16] in a line: qHTS assay to identify small molecule agonists of the AP-1 signaling pathway - cell viability counter screen (AID 1159525; calls by dose curve; note: nearly all actives have a fitted effect of over 55% in size). The procedure, abridged: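 Luminescent ATP readout (Cell Titer Glo, 30 min RT), normalised to DMSO and tetra n-octyl ammonium bromide controls. Cells were ME-180 AP-1-bla in 0.5% dialyzed FBS Opti-MEM, with a 5 h, 37 °C compound exposure.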
Test [17] is described as follows: qHTS assay to identify small molecule agonists of the AP-1 signaling pathway (AID 1159526; calls by dose curve).
Test [18] deals with Bile acid receptor (Homo sapiens) (UniProt Q96RI1). The test can be described thus: qHTS assay to identify small molecule antagonists of the farnesoid-X-receptor (FXR) signaling pathway (AID 743217; active = well fitted inhibition curve with a large enough effect in the signal ratio in the repeat runs, not every such curve was filed as active; the % refers to the signal ratio). Put shortly: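 In this cell-based antagonist screen, inhibition of CDCA-driven (50 uM final) UAS-beta-lactamase expression in HEK 293T cells was measured by FRET fluorescence following 16 h compound exposure at 37 °C.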

The target is the same in test [19]. As to the kind of experiment: qHTS assay to identify small molecule agonists of the farnesoid-X-receptor (FXR) signaling pathway (AID 743220; active = well fitted activation curve with a large enough effect in the signal ratio in the repeat runs, not every such curve was filed as active; the % refers to the signal ratio). The procedure, abridged: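 Beta-lactamase reporter under UAS control in GeneBLAzer FXR HEK 293T cells (5000/well) measured with LiveBLAzer FRET substrate after 2 h at room temperature. Compound exposure lasted 16 h at 37C.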

For test [20], the target named is Nuclear receptor ROR-gamma (Homo sapiens) (UniProt P51449). As to the kind of experiment: qHTS assay to identify small molecule antagonists of the retinoid-related orphan receptor gamma (ROR-gamma) signaling pathway (AID 1159521; note: nearly all actives have a fitted effect of over 50% in size; note: potency is the fitted concentration of half-maximal effect). The procedure, abridged: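 Readout: ONE-Glo luciferase luminescence, 30 min at room temperature. System: Tet-on RORγ CHO, RORE-LUC. Sequence: compound 2 h, doxycycline 1 uM final, 16 h at 37 C.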

Peroxisome proliferator-activated receptor delta (Homo sapiens), sequence (Q03181 whole entry, looked up): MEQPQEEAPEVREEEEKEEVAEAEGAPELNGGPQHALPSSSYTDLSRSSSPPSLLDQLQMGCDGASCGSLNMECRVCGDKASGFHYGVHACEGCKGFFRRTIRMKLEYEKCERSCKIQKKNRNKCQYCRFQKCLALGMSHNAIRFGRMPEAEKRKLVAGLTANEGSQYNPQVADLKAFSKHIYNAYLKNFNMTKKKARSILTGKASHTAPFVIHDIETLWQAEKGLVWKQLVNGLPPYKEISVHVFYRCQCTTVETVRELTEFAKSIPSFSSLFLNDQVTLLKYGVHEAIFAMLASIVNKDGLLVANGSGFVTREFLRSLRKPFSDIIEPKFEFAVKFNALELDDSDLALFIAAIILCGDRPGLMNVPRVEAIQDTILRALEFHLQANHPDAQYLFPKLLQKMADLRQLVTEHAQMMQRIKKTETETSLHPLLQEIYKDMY
Bile acid receptor (Homo sapiens), sequence (Q96RI1 whole entry, looked up): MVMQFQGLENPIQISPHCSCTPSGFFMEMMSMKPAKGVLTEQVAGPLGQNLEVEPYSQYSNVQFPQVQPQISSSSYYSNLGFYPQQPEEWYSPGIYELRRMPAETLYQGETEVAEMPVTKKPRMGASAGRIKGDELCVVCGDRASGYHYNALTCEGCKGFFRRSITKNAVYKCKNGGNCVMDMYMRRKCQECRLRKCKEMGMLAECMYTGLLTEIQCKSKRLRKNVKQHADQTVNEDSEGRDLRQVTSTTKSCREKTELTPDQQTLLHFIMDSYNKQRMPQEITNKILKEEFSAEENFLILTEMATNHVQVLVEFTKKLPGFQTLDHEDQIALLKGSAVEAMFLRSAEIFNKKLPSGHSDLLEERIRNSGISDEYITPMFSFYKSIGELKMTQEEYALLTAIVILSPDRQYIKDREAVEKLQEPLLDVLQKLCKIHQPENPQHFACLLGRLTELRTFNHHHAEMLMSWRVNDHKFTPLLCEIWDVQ
Vitamin D3 receptor (Homo sapiens), sequence (P11473 whole entry, looked up): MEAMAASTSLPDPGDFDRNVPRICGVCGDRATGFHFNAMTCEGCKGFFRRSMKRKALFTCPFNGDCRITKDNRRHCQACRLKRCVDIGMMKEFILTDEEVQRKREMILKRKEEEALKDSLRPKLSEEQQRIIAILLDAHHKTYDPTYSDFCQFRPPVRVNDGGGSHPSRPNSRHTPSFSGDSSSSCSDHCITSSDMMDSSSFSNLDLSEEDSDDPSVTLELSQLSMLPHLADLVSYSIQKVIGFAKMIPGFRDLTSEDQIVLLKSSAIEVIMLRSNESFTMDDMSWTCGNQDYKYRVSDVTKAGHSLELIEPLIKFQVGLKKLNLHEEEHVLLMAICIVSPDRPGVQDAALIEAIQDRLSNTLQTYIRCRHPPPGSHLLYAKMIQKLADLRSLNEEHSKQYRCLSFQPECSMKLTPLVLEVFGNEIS

In the case of `COC(=O)c1sccc1S(=O)(=O)NC(=O)Nc1nc(C)nc(OC)n1`, the Potency result in test [1], in test [2], in test [3], in test [4], in [5] and in test [6] was “inactive” each time. The Potency entry in test [9], in test [10], in [12], in [14], in [15] and in [16] was “inactive” throughout. For the same compound, the result in test [7], in test [8], in [11], in [13] and in [17] was inactive.
Take `CCCCC(CC)COC(=O)Cl` (stereo not drawn): the Potency entry in [1], in test [3], in [18], in test [5], in test [6] and in [9] was “inactive” in each case. Besides, the Potency result in test [10], in test [12], in test [14], in test [15] and in test [16] was “inactive” each time. For the same compound, the call in test [19], in [7], in [8], in test [11], in test [13] and in test [17] was inactive.
Regarding `O=C1C=CC(=O)C=C1`, the Potency result in test [1], in test [3], in test [6], in test [9], in test [12] and in test [20] was “inactive” each time. Further, the Potency result in test [16] was “inactive”. The compound was called inactive in test [11] and in test [17].
With `N#CCCCl`, the Potency entry in test [1], in [3], in [5], in [6], in [9] and in test [12] was “inactive” throughout. The Potency result in test [14], in [15], in test [20] and in test [16] was “inactive” in each case. Moreover, the compound was classed as inactive in test [7], in [8], in test [11], in [13] and in [17].
`CC(C)(C)c1ccccc1O`: the Potency entry in [1], in test [2], in [3], in [4], in test [6] and in test [9] was “inactive” each time. Besides, the Potency result in test [10], in [12], in test [14], in test [15], in [20] and in test [16] was “inactive” in each case. Besides, the call in [7], in test [11] and in test [13] was inactive.
With `COP(=O)(OC)OC`, the Potency entry in [1], in test [2], in [3], in [4], in [18] and in test [5] was “inactive” in each case. The Potency entry in test [6], in [9], in test [12], in [14], in test [15] and in [20] was “inactive” each time. Besides, in test [16], the Potency entry was “inactive”. In addition, the outcome in test [19], in [7], in test [8], in test [13] and in test [17] was inactive.
As to `Nc1ccncc1`, the Potency entry in test [1], in test [2], in test [4], in [6], in test [9] and in [10] was “inactive” throughout. Also, the Potency entry in [12], in test [14], in test [15] and in test [16] was “inactive” throughout. In addition, the result in test [7], in test [8], in test [11], in test [13] and in test [17] was inactive.
For the compound `Nc1ccc(-c2ccc(N)c(N)c2)cc1N`, the Potency result in test [1], in test [2], in test [18], in test [5], in [6] and in test [9] was “inactive” throughout. Moreover, the Potency entry in test [10], in test [12], in test [14], in test [15] and in [16] was “inactive” in each case. The compound was called inactive in test [19], in [7] and in [11]. Also, in test [20], the Potency is 27.2 µM (active).
As to `CCCCCc1cc(O)cc(O)c1`, the Potency entry in [1], in test [2], in test [3], in [18], in test [5] and in test [6] was “inactive” in each case. Also, the Potency result in test [9], in test [12], in test [14], in test [15], in [20] and in test [16] was “inactive” in each case. Besides, the result in test [19], in test [7], in [8], in test [11] and in test [13] was inactive.
